# Among all 400,000 compounds or so, about 13,000 (3.2%) were called active. Where a call stands in place of a potency, no number is given. Another 18% or so got no clear call; they are omitted. The call rests on the fitted dose curve; in most records, active means well fitted cell-killing curve with a large enough effect; inconclusive means small, poorly fitted or top-dose-only effect, or effect the other way; inactive means flat fitted curve, though single readings scatter. The full list was thinned out, with actives kept by preference.
# Experiment: qHTS assay for MDR1-selective chemotherapeutics: Primary screen using the drug-selected MDR subline cells KB-V1; further: nearly all actives have a fitted effect of over 60% in size
# Details: KB-V1 MDR cells viability, CellTiter-Glo, 72 h; series mostly up to 46.1 µM
# Method in brief: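 Cytotoxicity via CellTiter-Glo luminescence after 72 h compound exposure at 37 degrees C. Cells: drug-selected KB-V1 line, DMEM phenol-red free plus 10% FBS. Compounds tested at multiple concentrations; normalized data fitted to concentration-effect curves.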
# Potency means the concentration at half of the fitted maximal effect.
row,Compound,Potency
1,Cc1ccc2nc(NCCCNC(=O)c3cnccn3)c(C#N)cc2c1,inactive
2,Cc1ccc(C)c(N2CCN(C(=O)C3CCC(CNS(=O)(=O)c4cccs4)CC3)CC2)c1 (stereo unspecified),inactive
3,Cc1ccc(OCC(=O)NC(C)c2ccccc2)cc1C (stereo unspecified),inactive
4,CN(C)c1nc(-c2cccnc2)nc(-c2ccc(Cl)cc2)c1C#N,inactive
5,COc1cc(C(O)c2nc(-c3cnn(C)c3)cs2)ccc1F (stereo unspecified),inactive
6,O=c1cc(N2CCCCC2)c(-c2ccccc2)nn1Cc1cccc(F)c1,inactive
7,Cc1ccc2nc(N3CCN(C(=O)c4ccco4)CC3)sc2c1,inactive
8,CC(C)c1ccc(S(=O)(=O)NC2CCCC2)cc1,inactive
9,Oc1ccccc1-c1nc(/C=C/c2ccc(F)cc2)no1,inactive
10,COc1cc(OC)c(NC(=O)c2nc(-c3ccncc3)no2)cc1Cl,inactive
11,COc1cccc(CNS(=O)(=O)c2ccc3c(c2)CC(C)N3C(=O)C2CCC2)c1 (stereo unspecified),inactive
12,CCNC(=O)C1(C)CCCN1C(=O)c1ccc(N(C)C)cc1 (stereo unspecified),inactive
13,COc1ccc(-c2noc(CSc3nnc(-c4ccccc4)n3-c3ccc(F)cc3)n2)c(OC)c1,inactive
14,COc1ccc(C(=O)Nc2nc(-c3ccc(S(=O)(=O)N4CCOCC4)cc3)cs2)cc1,16.4 µM (active)
15,CCn1c(/C=C/c2ccc([N+](=O)[O-])o2)nc2ccccc2c1=O,5.17 µM (active)
16,CC(C)CNS(=O)(=O)c1ccc(CCC(=O)NCc2ccc(Cl)cc2)cc1,inactive
17,CC1=NN(C(=O)Cc2ccc(C)cc2)C(O)(c2cccnc2)C1 (stereo unspecified),inactive
18,Cc1cc(C)cc(NS(=O)(=O)c2ccc(Oc3ncc(C(F)(F)F)cc3Cl)cc2)c1,16.4 µM (active)
19,O=C(CN1CCc2ccccc2C1)Nc1cccc(S(=O)(=O)N2CCOCC2)c1,18.4 µM (active)
20,COCOCCn1cc(CN2CCS(=O)(=O)N(Cc3ccc(-c4ccccc4)cc3)C(CC(C)C)C2=O)nn1 (stereo unspecified),inactive
21,CC1=C(C(=O)N(C(C)C)C(C)C)CC(CC(=O)NCC2CCCCC2)C(=O)N1Cc1ccccc1 (stereo unspecified),inactive
22,C[C@H]1CN([C@@H](C)CO)C(=O)CCCn2cc(nn2)CO[C@@H]1CN(C)S(=O)(=O)c1cccs1,inactive
23,CC1=NN(C(=O)c2ccc(Br)cc2)C(O)(c2ccccc2)C1 (stereo unspecified),inactive
24,CC(Oc1ccc(Br)cc1)C(=O)NCC(c1ccco1)N1CCCCC1 (stereo unspecified),14.6 µM (active)
25,O=C(N[C@H]1CC[C@H](CC(=O)N2CCCCC2)O[C@@H]1CO)c1cccc(F)c1,inactive
26,O=C1CC(c2ccc(F)cc2F)c2cc3c(cc2N1)OCO3 (stereo unspecified),inactive

row,Compound,Potency
1,CCNC(=O)CC1C(=O)N(c2ccc(F)cc2)C(=O)N1Cc1cccs1 (stereo unspecified),inactive
2,C=CCn1c2c(c3ccccc31)CCC2,inactive
3,CC1CC(C)CN(C(=O)CSc2nnc(CSc3ncccn3)n2C)C1 (stereo unspecified),inactive
4,COc1cccc(CNS(=O)(=O)c2ccc3c(c2)CC(C)N3C(C)=O)c1 (stereo unspecified),inactive
5,Clc1cccc[n+]1CCCC[n+]1ccccc1Cl,inactive
6,O=C(OCc1cc(=O)n2nc(C3CC3)sc2n1)c1ccccc1Cl,inactive
7,Cc1cc(C(=O)CSc2nc(N)cc(=O)[nH]2)c(C)n1-c1cccc(F)c1,3.66 µM (active)
8,COc1ccc(-c2[nH][nH]c(=O)c2NC(=O)c2ccc([N+](=O)[O-])cc2)cc1,inactive
9,CCOC(=O)c1c(-c2ccc(-c3ccccc3)cc2)csc1NC(=O)CCC(=O)O,inactive
10,Cc1oc(C)c2c(=O)cc(-c3ccc4c(c3)OCO4)cc(OC(=O)c3ccc(Cl)cc3)c12,inactive
11,CC(C)(C)c1ccc(C(=O)Nc2ccc3c(c2)CCCN3C(=O)c2cccs2)cc1,20.6 µM (active)
12,COc1ccc(C)cc1-n1c(-c2ccc(C)cc2)cc2c1CC(C)(C)CC2=O,inactive
13,CC(C)Cc1ccc(S(=O)(=O)N2CCN(C(=O)c3ccco3)CC2)cc1,7.31 µM (active)
14,CC1(c2cccc(N)c2)OCCO1,inactive
15,O=C(CCn1c(=O)c2ccccc2n(Cc2ccc(Cl)cc2)c1=O)NCc1ccc2c(c1)OCO2,inactive
16,O=S1(=O)CC(N2CCN(CCO)CC2)CN1Cc1cn(Cc2ccc(Cl)cc2)nn1 (stereo unspecified),inactive
17,CC(O)(c1cccc(F)c1)c1nc(-c2ccc3c(c2)OCO3)cs1 (stereo unspecified),inactive
18,Cn1c(=N)n(CC(O)c2ccccc2)c2ccccc21 (stereo unspecified),inactive
19,O=C(OCc1ccc(-c2ccccc2)cc1)c1cccc(O)c1,inactive
20,Cc1ccc(S(=O)(=O)N2CCOCC2)cc1C(=O)NC(=S)N(Cc1ccccc1)C(C)C,11.6 µM (active)
21,CCc1ccc2ncc(C(=O)c3ccccc3)c(N3CCOCC3)c2c1,inactive
22,CN(C)c1ccnc(Nc2ccc(F)cc2)c1C#N,inactive
23,CCOC(=O)c1c(NC(=O)CSc2nccc(=O)[nH]2)sc(C)c1C,inactive
24,C[C@@H]1CN([C@@H](C)CO)C(=O)c2cc(NS(C)(=O)=O)ccc2O[C@@H](C)CCCCO[C@H]1CN(C)C(=O)Nc1ccc2c(c1)OCO2,inactive
25,O=C(NCc1nnnn1-c1ccc(Cl)cc1)c1ccc2c(c1)OCO2,inactive
26,Cc1nn(-c2ccccc2)c(Cl)c1/C=N/NC(=O)c1nn(C)cc1[N+](=O)[O-],inactive

row,Compound,Potency
1,CC(=O)c1c(Nc2ccccc2)sc(C(=O)c2ccccc2)c1C,3.66 µM (active)
2,CN(CCC#N)c1ccc(C=O)cc1,inactive
3,COc1ccc(CC(=O)Nc2ccc3c(c2)CCC3)cc1S(=O)(=O)N1CCOCC1,inactive
4,Cc1ccc(NC(=O)C2(N3CCC3=O)CCCCC2)cc1,inactive
5,Nc1ncnc2c1ncn2[C@@H]1O[C@H](C(=O)N2CCSC2)[C@@H](O)[C@H]1O,inactive
6,Cc1ccc(-c2n[nH]c(=S)n2/N=C/c2cc3c(cc2[N+](=O)[O-])OCO3)cc1,8.2 µM (active)
7,NC(N)=Nc1nc(-c2ccccc2)c2cc(Cl)ccc2n1,inactive
8,CCOC(=O)c1cnc(SCC(=O)Nc2cccc(OC)c2)nc1N,inactive
9,CCC(=O)NCc1cc(-c2nn(C)c(=O)c3ccccc23)ccc1OC,inactive
10,COC(=O)c1ccc2nc(-c3cccc(Br)c3)c(Cc3ccc(OC)cc3C)n2c1,inactive
11,CC(C)CC(=O)Nc1cc(C(F)(F)F)ccc1N1CCOCC1,inactive
12,Cc1cc(C)cc(NC(=O)CSc2ccccc2)c1,inactive
13,Cc1ccc(Cn2c(=O)n(CCCC(=O)NCc3ccccc3Cl)c(=O)c3ccccc32)cc1,inactive
14,CN(C)S(=O)(=O)c1ccc2oc(SCC(=O)Nc3ccccc3F)nc2c1,inactive
15,CC(=O)C[C@@H]1OC[C@H](CO)N1S(=O)(=O)c1ccc(C)cc1,inactive
16,Cc1ccccc1NC(=O)C1CCN(C(=O)NC2CCCCC2)CC1,inactive
17,CC1(C)Cc2cccc(OCC(=O)N3CCN(c4ccc([N+](=O)[O-])cc4)CC3)c2O1,2.59 µM (active)
18,COc1ccc(CCC(=O)Nc2ccc(Cl)c(S(=O)(=O)N3CCOCC3)c2)cc1OC,16.4 µM (active)
19,CC1(C(=O)Nc2cccnc2)Cc2c(-c3ccccc3)ccnc2O1 (stereo unspecified),inactive
20,CCOC(=O)C1(CCOC)CCN(Cc2ccc(C(=O)OC)cc2)CC1,inactive
21,CC1=C(C(=O)NC2CC(C)(C)Cc3c2cnn3-c2ccc(C)cc2)OCCO1 (stereo unspecified),inactive
22,CCC1=NN(C(=O)Cc2ccc([N+](=O)[O-])cc2)C(O)(c2ccc(Br)cc2)C1 (stereo unspecified),13 µM (active)
23,O=C(Nc1ncccc1O)c1ccc(C(=O)c2ccccc2)cc1,23.1 µM (active)
24,Cc1ccc(NC(=O)[C@H](Cc2ccccc2)NC(=O)CC[C@H]2O[C@@H](n3ccc(=O)[nH]c3=O)[C@H](O)[C@@H]2O)cc1C,inactive
25,CCOc1ccc(-c2n[nH]c(=S)n2/N=C/c2cc3c(cc2[N+](=O)[O-])OCO3)cc1,inactive
26,Cc1ccc(NS(=O)(=O)c2cc3c(cc2Br)NC(=O)CO3)cc1C,inactive

row,Compound,Potency
1,O=C(Cn1nc(C(F)(F)F)c2c1CCCC2)Nc1ccc(Cl)cc1,inactive
2,Cc1cc(Nc2ccc(C(=O)N3CCCCC3)cc2)c2cccc(C)c2n1,inactive
3,CCc1ccc(Sc2cc(C(=O)NCCCOC(C)C)c3ccccc3n2)cc1,inactive
4,COc1ccc(NC(=O)CSc2nc(NS(=O)(=O)c3ccc(C)cc3)cc(=O)[nH]2)cc1,3.66 µM (active)
5,COc1ccc(-c2cc(C(=O)N3CCN(c4ccc(F)cc4)CC3)no2)cc1,18.4 µM (active)
6,C=CCC[C@H](CCCCC)OC(=O)/C=C/[C@H](O)[C@@H](O)C[C@@H](O)CC=C,inactive
7,CC(=O)C1=CCC(c2ccccc2)N(S(=O)(=O)c2ccc(C)cc2)C1 (stereo unspecified),inactive
8,COc1ccc(C(=O)NCC2CCCO2)cc1S(=O)(=O)NCc1ccc(Cl)cc1 (stereo unspecified),inactive
9,Cn1c(=O)[nH]c(=O)c2c1nc(CN1CCN(c3ccccc3F)CC1)n2CCc1ccccc1,inactive
10,Nc1[nH]c(C(=O)c2ccccc2)c(-c2ccc(Br)cc2)c1C(=O)NC1CC1,inactive
11,C[C@@H]1CN([C@H](C)CO)S(=O)(=O)c2ccc(C#CC3CCCCC3)cc2O[C@H]1CN(C)C(=O)Cc1ccncc1,inactive
12,CCCC12CN3CC(CCC)(CN(C1)C3c1c[nH]c3ccc(OC)cc13)C2=O (stereo unspecified),inactive
13,COc1cc(NC(=O)c2ccccc2NS(=O)(=O)c2ccc(Cl)s2)cc(OC)c1,10.3 µM (active)
14,CC(=O)c1ccc(NC(=O)CCc2nc(-c3ccc(C)cc3)no2)cc1,inactive
15,O=C(NCCCNC(=O)c1ccccc1Cl)c1cnccn1,inactive
16,Cc1c(Cl)cnc(NC(=O)COC(=O)c2ccc(S(=O)(=O)NCc3ccco3)cc2)c1Cl,inactive
17,CCN1CC(CN(C)Cc2nc(-c3ccc(Cl)cc3)no2)CC1=O (stereo unspecified),16.4 µM (active)
18,CC(=NCc1ccco1)c1c(C(F)(F)F)[nH]n(-c2nc3ccccc3s2)c1=O,9.2 µM (active)
19,Cc1noc(C)c1S(=O)(=O)Nc1cc(C(F)(F)F)ccc1N1CCOCC1,inactive
20,Nc1ncnc2c1ncn2[C@@H]1O[C@H](CNC(=O)[C@H](N)Cc2cccnc2)[C@@H](O)[C@H]1O,inactive
21,CC(=O)c1nn(-c2ccc(C)cc2)cc1C(=O)c1cccc(Br)c1,inactive
22,CCn1c(SCC(=O)Nc2nccs2)nnc1-c1ccco1,inactive
23,CCc1ccc(NC(=O)c2nn(-c3ccc(C)cc3)c(=O)n(C)c2=O)cc1,inactive

# From PubChem BioAssay AID1347076 (National Center for Advancing Translational Sciences (NCATS), 2019)
